# Results published in PubChem BioAssay (NCI).
# About 83,000 compounds went through this panel and 20% of them were active in at least one assay; those are over-represented in the sample as a whole.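 Activity criterion: percent growth below 10, measured after cells in 96-well plates were exposed to a single compound concentration for 48 hours.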 Values without a mark were called inactive. Active and inactive are the calls of the source.
# Tested on: HL-60(TB) leukemia
# Experiment: NCI-60 one-dose screen, 48 h (100 = growth as untreated, 0 = no growth, -100 = all killed)
# Details: 10 µM unless noted
row,SMILES,growth
1,COC(=O)/C=C1/CCCCC1(C)C(=O)OC (stereo not given),102%
2,C[N+]1(CC2CO2)CCCCCC1 (stereo not given),109%
3,COc1c(F)cc(-n2c(C(=O)N3CC(F)C3)cc3cccnc32)cc1F,98.3%
4,O=C1/C=C/[C@@H](O)[C@@H]2C[C@@H](O)C[C@H]2/C=C/CCC[C@@H](O)CCO1,123%
5,COC(=O)[C@]12CC[C@@H](C)[C@H](C)[C@@H]1C1=CC[C@@H]3[C@@]4(C)C=C(O)C(=O)[C@@]5(C)COC(=C54)C[C@@]3(C)[C@]1(C)CC2,-50% (active)
6,Cn1c(C#N)ccc1-c1ccc(F)c(NC(=O)c2ccc(F)cc2)c1,60%
7,COc1cccc(/C=C\C(=O)c2ccccc2)c1,43.9%
8,O=c1[nH]nc(-c2ccc(Br)cc2)c2sc(NC(=S)Nc3ccc(Cl)cc3)nc12,94.2%
9,Cc1nc(/N=C(\N)NC(=O)Nc2cccc(Cl)c2)sc1C,42.8%
10,COc1ccc(OC)c(Nc2nc3nonc3nc2Nc2cccc(Br)c2)c1,-14.1% (active)
11,COc1c(-c2cc(-c3ccc(C)o3)[nH]c(=O)n2)c(O)cc2occc12,38.2%
12,CN(C)c1ccc2c(c1)/C(=N/O)c1ccccc1-2,87.3%
13,NC(=O)N/N=C\c1ccc([N+](=O)[O-])o1,120%
14,CCOc1ccc(C2N(c3cc(OC)c(OC)c(OC)c3)C(=O)C2(F)F)cc1 (stereo not given),-16% (active)
15,N=c1nc(N2CCCCC2)cc(N)n1O,92.4%
16,CCOS(=O)(=O)c1c(C(C)C)cc(C(C)C)cc1C(C)C,89%
17,NC(N)=Nc1nc2ccccc2n2c1nc1ccccc12,37.7%
18,N#Cc1cncc(-c2ccc3ncnc(Nc4cccc(Cl)c4)c3c2)c1,97.2%
19,Cc1cc(=O)oc2cc(OC(=O)CN3CCN(C)CC3)ccc12,122%
20,COc1ccc(/C=C2\CCC3C(CCCC34OCCO4)C2=O)cc1 (stereo not given),78.3%

row,SMILES,growth
1,COc1ccc(-c2cc(C#N)c(NNC(C)=O)[nH]2)cc1,11.4%
2,Cc1ccc([C@H]2c3[nH]c4ccccc4c3C[C@H]3C(=O)N(CCCCCCC(=O)NO)CC(=O)N23)cc1,18.6%
3,CCCCNC(=O)c1ccccc1C,84.4%
4,Clc1nc2ccccc2cc1Cn1nnc(Cc2ccccc2)n1,87.9%
5,COc1ccc(C(=O)/C=C/c2ccccn2)c(O)c1,23.4%
6,O=C(/C=C\c1cccc([N+](=O)[O-])c1)c1ccccc1,-43.8% (active)
7,Cc1nn(-c2ccc(F)cc2)c2ncnc(Oc3ccc(NC(=O)Nc4ccc(Cl)c(C(F)(F)F)c4)cc3)c12,99%
8,Oc1cccc2oc(=S)[nH]c12,121%
9,Cc1ccc(C(=O)N/N=C/c2ccc3c(c2)OCO3)cc1,90.4%
10,COC(=O)N[C@H]1CCc2cc(OC)c(OC)c(OC)c2-c2ccc(SC)c(=O)cc21,-45.4% (active)
11,O=C(O)c1cn(C2CC2)c2cc(N3CCN(Cc4ccc5ccccc5c4O)CC3)c(F)cc2c1=O,69.7%
12,CCOC(=O)C1OC1c1ccccc1 (stereo not given),97%
13,COc1c(C)c2c(c(O)c1C/C=C(\C)CCC(=O)O)C(=O)OC2,45.6%
14,Cn1/c(=N/NC(N)=S)ccc2ccccc21,106%
15,COC(=O)[C@]12CC[C@@H](C)[C@H](C)[C@@H]1C1=CC[C@@H]3[C@@]4(C)C[C@@H](OC(=O)c5ccco5)[C@H](O)[C@@](C)(CO)[C@@H]4[C@H](O)C[C@@]3(C)[C@]1(C)CC2,-79.6% (active)
16,O=C(N/N=C/c1cccc([N+](=O)[O-])c1)c1ccc(Br)o1,103%
17,C/C(=C(/c1ccc(Cl)cc1)c1ccc(OCCN2CCCCCC2)cc1)c1ccccc1,63.6%
18,CC(=O)O[C@H]1CC[C@@]2(C)[C@@H](CC[C@@H]3[C@@H]2CC(=O)[C@@]2(C)[C@H]3C[C@@H](C3CCCC3=O)[C@@H]2C(C)=O)C1 (stereo not given in full),51.8%
19,CCN(CC)CCCNCc1cc(-c2ccccc2)nc2ccccc12,-19.3% (active)
20,COc1cccc(-c2nc3sccn3c2-c2ccnc(NCCNS(=O)(=O)c3cccc(F)c3)c2)c1,-1.8% (active)
